# Experimental data: a collection of fitness landscapes (doi:10.1016/j.celrep.2020.107928)
# In all, about 81,000 sequences were measured (“one-hybrid fitness for binding NBS DNA”: median about -0.1, highest 2% from about 0.36 on). The sample holds the highest values, similar sequences and a random draw of the others, so the mix is not that of the screen.
# B1: Caulobacter ParB omega fusion; a variant is named by its letters at X, in order, B8GW30 (parent)
# chain: MESVVVGEPGMSEGRRGLGRGLSALLGEVDAAPAQAPGEQLGGSREAPIEILQRNPDQPRRTFREEDLEDLSNSIREKGVLQPILVRPSPDTAGEYQIVAGERAWRAAQRAGLKTVPIMVRELDDLAVLEIGIIENVQRADLNVLEEALSYKVLMEKFERTQENIAQTIGKSXSHVANXMRLLXLPDEVQSYLVSGELTAXHARAIAAAADPVALAKQIIEGGLSVRETEALARKAPNLSAGKSKGGRPPRVKDTDTQALESDLSSVLGLDVSIDHRGSTGTLTITYATLEQLDDLCNRLTRGI
# Variants of: B1
# Assay: one-hybrid fitness for binding NBS DNA (the Noc-binding site; scaled: cognate 1, non-cognate 0); higher = stronger binding
# Conditions: with NBS DNA site
# Method in brief: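 The reporter was HIS3, with the binding site 19 bp from the promoter, in E. coli USO used for bacterial one-hybrid selection of Caulobacter ParB libraries with four specificity codons randomised. Growth was on M9 lacking histidine, with 0.1 mM IPTG and 5 mM 3-AT, for 48 hours at 37°C. Illumina sequencing covered plasmids before and after selection; three replicate libraries were pooled and variants with under 10 reads dropped. A fitness score is the log change in variant-to-wild-type read ratio, rescaled to the cognate and non-cognate references.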
row,Variant,one-hybrid fitness for binding NBS DNA
1,CSAE,≤ 0.2
2,YFMR,≤ 0.2
3,TNFF,≤ 0.2
4,AHDA,≤ 0.2
5,FHFL,≤ 0.2
6,CNVL,≤ 0.2
7,HYMT,≤ 0.2
8,QRMT,0.729
9,QIMT,0.219
10,QLMT,0.34
11,QPMT,≤ 0.2
12,QAMT,0.346
13,QCMT,0.477
14,QRMG,0.329
15,QKMT,0.424
16,QRMC,0.333
17,QSMT,0.368
18,QKMY,0.224
19,QKMN,≤ 0.2
20,QLVV,≤ 0.2
21,KKDV,≤ 0.2
22,RLWA,≤ 0.2
23,WGTT,≤ 0.2
24,PARD,≤ 0.2
25,RCAQ,≤ 0.2
26,FSIR,≤ 0.2

row,Variant,one-hybrid fitness for binding NBS DNA
1,RTAT,0.499
2,RTFH,≤ 0.2
3,RTAF,≤ 0.2
4,RTFT,0.417
5,RTAQ,≤ 0.2
6,RTFP,≤ 0.2
7,YRWR,≤ 0.2
8,QYAW,≤ 0.2
9,CWPD,≤ 0.2
10,IVKR,≤ 0.2
11,TREN,≤ 0.2
12,RVKP,≤ 0.2
13,RVKN,0.203
14,RVKD,≤ 0.2
15,RVVT,0.261
16,RVVR,0.3
17,RVKS,0.578
18,RVKR,0.665
19,RVKT,0.652
20,RVKH,0.321
21,DVAM,≤ 0.2
22,FLSS,≤ 0.2
23,SKYT,≤ 0.2
24,PHGE,≤ 0.2
25,KVPL,≤ 0.2
26,QVYY,≤ 0.2

row,Variant,one-hybrid fitness for binding NBS DNA
1,QVKS,0.49
2,QVKN,≤ 0.2
3,QVKT,0.564
4,QVKP,≤ 0.2
5,QVVY,≤ 0.2
6,QVKM,0.229
7,QVKD,≤ 0.2
8,QVKY,0.383
9,QVVT,0.248
10,QVKH,0.38
11,QVKQ,0.241
12,MVLL,≤ 0.2
13,KYVG,≤ 0.2
14,NCLS,≤ 0.2
15,FLLI,≤ 0.2
16,SFTN,≤ 0.2
17,QSWH,≤ 0.2
18,PPWR,≤ 0.2
19,RQTH,≤ 0.2
20,RQTD,≤ 0.2
21,RQTN,≤ 0.2
22,RQTM,≤ 0.2
23,RQTP,≤ 0.2
24,RQTT,0.487
25,RQTQ,≤ 0.2
26,RQTR,0.497

row,Variant,one-hybrid fitness for binding NBS DNA
1,RQTS,0.436
2,KQNL,≤ 0.2
3,SITL,≤ 0.2
4,CLCV,≤ 0.2
5,LGTW,≤ 0.2
6,DDVR,≤ 0.2
7,LTIS,≤ 0.2
8,VYRA,≤ 0.2
9,IHWG,≤ 0.2
10,RKQP,≤ 0.2
11,RSLT,0.292
12,RKRG,0.238
13,RKRT,0.676
14,RKCM,≤ 0.2
15,RKCQ,≤ 0.2
16,RKQT,0.606
17,RKRQ,0.246
18,RCLT,0.436
19,RPLT,≤ 0.2
20,RKCT,0.583
21,RKQH,≤ 0.2
22,YFSE,≤ 0.2
23,GPRA,≤ 0.2
24,PFTR,≤ 0.2
25,YKRA,≤ 0.2
26,NSHG,≤ 0.2

row,Variant,one-hybrid fitness for binding NBS DNA
1,NIIS,≤ 0.2
2,GQRS,≤ 0.2
3,NYVI,≤ 0.2
4,EAFS,≤ 0.2
5,LCHL,≤ 0.2
6,RKNT,0.698
7,RKNQ,≤ 0.2
8,RFWT,≤ 0.2
9,RKGT,0.649
10,RIWT,0.279
11,RKNG,≤ 0.2
12,RKGQ,≤ 0.2
13,RKWT,0.456
14,RTLP,≤ 0.2
15,RKGM,0.218
16,RTLT,0.461
17,RTLY,≤ 0.2
18,RNGC,≤ 0.2
19,RYHW,≤ 0.2
20,PRPF,≤ 0.2
21,RYAS,0.342
22,NTFG,≤ 0.2
23,PTNR,≤ 0.2
24,VRMT,≤ 0.2
25,RKYT,0.643
26,RKLY,≤ 0.2

row,Variant,one-hybrid fitness for binding NBS DNA
1,RKST,0.639
2,RKDT,0.498
3,RKDF,≤ 0.2
4,RKPT,0.236
5,RKSC,0.273
6,RKLT,0.579
7,RKSF,≤ 0.2
8,RKLK,≤ 0.2
9,RKIT,0.361
10,IDAR,≤ 0.2
11,TMSR,≤ 0.2
12,SFKS,≤ 0.2
13,WVLY,≤ 0.2
14,SIAR,≤ 0.2
15,RKVI,≤ 0.2
16,KPTD,≤ 0.2
17,SPSM,≤ 0.2
18,RVWC,≤ 0.2
19,RKHP,≤ 0.2
20,RPWT,≤ 0.2
21,RCWT,0.418
22,RKHH,0.245
23,RKHT,0.645
24,RSWT,0.215
25,NLDC,≤ 0.2
26,PTPS,≤ 0.2

row,Variant,one-hybrid fitness for binding NBS DNA
1,QRQM,0.395
2,QHQH,≤ 0.2
3,QRQN,0.402
4,QSQM,≤ 0.2
5,QLQQ,≤ 0.2
6,QRQF,0.323
7,QCQM,≤ 0.2
8,QCQH,0.222
9,QRQQ,0.397
10,QREQ,≤ 0.2
11,QRQC,0.362
12,QRQH,0.544
13,WQMR,≤ 0.2
14,TQQR,≤ 0.2
15,EVHL,≤ 0.2
16,DGGN,≤ 0.2
17,RFYH,≤ 0.2
18,ATCR,≤ 0.2
19,LYYL,≤ 0.2
20,KGWY,≤ 0.2
21,YQPD,≤ 0.2
22,QRQD,0.228
23,QRQP,0.222
24,QRQS,0.688
25,NYIC,≤ 0.2
26,TPDF,≤ 0.2

row,Variant,one-hybrid fitness for binding NBS DNA
1,QTTH,0.385
2,QTTN,0.236
3,QTTD,≤ 0.2
4,QTTP,≤ 0.2
5,QTTC,0.223
6,QTTS,0.528
7,DYIR,≤ 0.2
8,VVWY,≤ 0.2
9,HIDC,≤ 0.2
10,RSWS,0.238
11,RKRN,0.258
12,RCWS,0.388
13,RPWS,≤ 0.2
14,RKYD,≤ 0.2
15,RKWN,≤ 0.2
16,RKWD,≤ 0.2
17,RKRP,≤ 0.2
18,RKYS,0.562
19,RKRS,0.666
20,RKYP,≤ 0.2
21,RKWS,0.467
